Results from PubChem BioAssay (NCI).
Where “and” joins values, the source holds several entries; their conditions need not be identical. Equal entries are not always repeated. This is part of a sample that, as a whole, favours compounds with a hit. Of some 79,000 tested, about 15% had one in any assay. Some compounds were tested as several samples or in several runs, with calls that do not always agree. Calls of active or inactive are those of the source. Rule as the data show it: active = growth inhibition above about 70%; inactive = the rest.

Experiment: NCI Yeast Anticancer Drug Screen. Data for the mlh1 rad18 strain (AID 175)
Conditions: S. cerevisiae mlh1 rad18 strain growth inhibition, stronger effect = higher value
Protocol: Growth inhibition of yeast strains with defined genetic alterations is measured as a screen for potential anti-cancer activity. Selected strains with alterations in DNA damage repair or cell cycle control were exposed to compounds and growth inhibition was measured relative to vehicle treated controls. The strain used in this assay is mlh1 rad18

[1] = at 5.0 µM (retest, dose inferred, filed as 0.5)
[2] = at 50.0 µM (retest, dose inferred, filed as 5.0)

SMILES: Cc1cc2c(c(Br)c1O)Oc1c(cc(C)c(O)c1Br)C21OC(=O)c2ccccc21
- growth inhibition [1]: 77% (active)
- growth inhibition [2]: 98% (active)
- growth inhibition (at 50.0 µM): 90% (active)

SMILES: Cc1c(-c2ccccc2)ccnc1/C=N/NC(N)=S
- growth inhibition [1]: 18% (inactive)
- growth inhibition [2]: 36% (inactive)
- growth inhibition (at 50.0 µM): 82% (active)

SMILES: COc1cc2c(cc1O)C1CN(C2)Cc2cc(OC)c(O)cc21
- growth inhibition [1]: 14% (inactive)
- growth inhibition [2]: 80% (active)
- growth inhibition (at 50.0 µM): 74.3% (active)

SMILES: Fc1ccc2nc3ccccc3nc2c1
- growth inhibition [1]: 2% (inactive)
- growth inhibition [2]: 27% (inactive)
- growth inhibition (at 50.0 µM): 76.3% (active)

SMILES: [N-]=[N+]=CC(=O)OCC1NC(=O)C(COC(=O)C=[N+]=[N-])NC1=O (configuration not stated)
- growth inhibition [1]: 2% (inactive)
- growth inhibition [2]: 1% (inactive)
- growth inhibition (at 50.0 µM): 4.15% (inactive) and 86.6% (active)

SMILES: O=C(CCC(=O)OCCOc1ccccc1)OCCOc1ccccc1
- growth inhibition [1]: 6% (inactive)
- growth inhibition [2]: 30% (inactive)
- growth inhibition (at 50.0 µM): -1.75% (inactive)

SMILES: Cc1ccccc1N=Nc1ccc(N=Nc2ccc(N)nc2N)c(C)c1
- growth inhibition [1]: -2% (inactive)
- growth inhibition [2]: -29% (inactive)
- growth inhibition (at 50.0 µM): 28.9% (inactive)

SMILES: CC(=O)OCC1OC(n2c(C)c(C(C)=O)c(-c3ccco3)c(C#N)c2=S)C(OC(C)=O)C(OC(C)=O)C1OC(C)=O (configuration not stated)
- growth inhibition [1]: -29% (inactive)
- growth inhibition [2]: 12% (inactive)
- growth inhibition (at 50.0 µM): 3.55% (inactive) and 45% (inactive)

SMILES: O=C(Nc1ccc(Cl)cc1)c1ccccc1O
- growth inhibition [1]: 4% (inactive)
- growth inhibition [2]: 9% (inactive)
- growth inhibition (at 50.0 µM): 97.2% (active) and -0.55% (inactive)

SMILES: CN1CCCc2cc(/C=C\c3ccnc4ccccc34)ccc21
- growth inhibition [1]: -21% (inactive)
- growth inhibition [2]: 96% (active)
- growth inhibition (at 50.0 µM): 97.4% (active)

SMILES: O=C1CSC(=S)N1c1ccc(F)c(F)c1
- growth inhibition [1]: -3% (inactive)
- growth inhibition [2]: 95% (active)
- growth inhibition (at 50.0 µM): 96.4% (active)

SMILES: C=C(C)C(=O)Oc1ccc(NC(=O)c2ccccc2)ccc1=O
- growth inhibition [1]: 13% (inactive) and 6% (inactive)
- growth inhibition [2]: 98% (active)
- growth inhibition (at 50.0 µM): 96.8% (active) and 96.6% (active)

SMILES: NS(=O)(=O)c1ccc(Nc2c3ccccc3nc3c(C(=O)N4CCN(CCO)CC4)cccc23)cc1
- growth inhibition [1]: 30% (inactive)
- growth inhibition [2]: 30% (inactive)
- growth inhibition (at 50.0 µM): 79.8% (active)

SMILES: Cc1cc(NS(=O)(=O)c2ccc(N=Nc3cc(N=Nc4ccc(S(=O)(=O)Nc5cc(C)nc(C)n5)cc4)c4c(NC(=O)C(Cl)Cl)cccc4c3OC(=O)C(Cl)Cl)cc2)nc(C)n1 (tested in a mixture with another compound)
- growth inhibition [1]: 21% (inactive)
- growth inhibition [2]: 70% (active)
- growth inhibition (at 50.0 µM): -56.5% (inactive) and 81.5% (active)
